# Experimental data published in the supplement of paper PMC9694430.
# Where a name gives a salt, the structure may show the parent alone.
# Test system: LOC_OS01G70970-cb002
# Assay: thermal shift delta Tm vs DMSO control; higher = stronger stabilization (binding)
# Conditions: 12.5 µM; protein concentration 2 µM
# How it was run: (§1)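 Compounds dissolved in DMSO were added to purified rice kinase domain constructs, which had been expressed in E. coli, for differential scanning fluorimetry. Each well held 19.5 μl of 2 μM kinase in 100 mM potassium phosphate pH 7.5, 150 mM NaCl, 10% glycerol and 5 × SYPRO Orange. Fluorescence was followed from 25°C to 95°C at a rate of 0.05°C/s. Shifts in Boltzmann-fitted melting temperature are triplicate means relative to DMSO-only protein.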
row,Structure (SMILES),thermal shift delta Tm
1,CN1CCN(c2nc(C3=C(c4c[nH]c5ccccc45)C(=O)NC3=O)c3ccccc3n2)CC1 [Sotrastaurin],0.69 °C
2,Cc1ccc(-n2nc(C(C)(C)C)cc2NC(=O)NCc2cc(F)ccc2Oc2ccc3c(cnn3CCO)c2)cc1 [Pexmetinib (ARRY-614)],0.6 °C
3,Cc1cc(F)c(Nc2ncnc3cc(OCc4ccccc4)ccc23)cc1O,0.6 °C
4,C[C@@H]1COC(Nc2ccc3ncnc(Nc4ccc(OCc5nccs5)c(Cl)c4)c3c2)=N1 [Varlitinib],0.88 °C
5,CCCCNc1ncc2c(-c3ccc(CN4CCN(C)CC4)cc3)cn([C@H]3CC[C@H](O)CC3)c2n1,8.18 °C
6,CCC(=O)Nc1cccc(Oc2nc(Nc3ccc(N4CCN(C)CC4)cc3OC)ncc2Cl)c1,0.22 °C
7,CC(C)(CCCCCC(O)CCCCCC(C)(C)C(=O)O)C(=O)O,0.21 °C
8,Cc1c(Cn2c(C)nc3c(C(=O)O)cc(N4CCOCC4)cc32)cccc1C(F)(F)F,0.27 °C
9,Cc1ccc(-n2nc(C(C)(C)C)cc2NC(=O)Nc2ccc(OCCN3CCOCC3)c3ccccc23)cc1 [Doramapimod (BIRB 796)],0.56 °C
10,O=S(=O)(NCCNC/C=C/c1ccc(Br)cc1)c1cccc2cnccc12,0.05 °C
11,CN1CCN(c2ccc(-c3ccncc3-c3cc(F)c(O)c(F)c3)cc2)CC1,0.16 °C
12,C=CC(=O)N[C@H]1CCOC[C@H]1Nc1ncc2cc(-c3c(Cl)c(OC)cc(OC)c3Cl)ccc2n1,-0.04 °C
13,Cc1cc(Nc2cc(N)ncn2)c(=O)n2c1C(=O)NC21CCCCC1,0.38 °C
14,O=C1NC(=O)C(c2ccccc2[N+](=O)[O-])=C1Nc1ccc(O)c(Cl)c1,0.12 °C
15,Cc1ccccc1CN1C2=NCCN2C(=O)C2=C1CCN(Cc1ccccc1)C2 [TIC10 Analogue],0.36 °C
16,CCNC(=O)Nc1ccc(-c2nc3c(c(N4CCOC[C@@H]4C)n2)CCN(C2COC2)C3)cc1,0.23 °C
17,CC[C@@H]1C(=O)N(C)c2cnc(Nc3ccc(C(=O)NC4CCN(C)CC4)cc3OC)nc2N1C1CCCC1,0.34 °C
18,Nc1nc(N)c2nc(-c3cccc(O)c3)c(-c3cccc(O)c3)nc2n1,0.19 °C
19,CCc1cnn2c(NCc3ccc[n+]([O-])c3)cc(N3CCCC[C@H]3CCO)nc12,0.27 °C
20,COc1ccc(CC(=O)Nc2nc3c(s2)CCc2ccccc2-3)cc1OC,0.74 °C
21,CCn1c(N)c(C(=O)NC)c(=O)c2ccc(C#CC(C)(O)COC)nc21 (configuration not stated),1.97 °C
22,Oc1c(F)cc(-c2cnccc2-c2ccc(N3CCOCC3)cc2)cc1F,0.21 °C
23,CCN(CC)CCNC(=O)c1c(C)[nH]c(/C=C2\C(=O)Nc3ccc(F)cc32)c1C [Sunitinib],6.85 °C
24,CC(C)(C#N)c1ccc(N2C(=O)OCc3cnc4ccc(-c5cnc6ccccc6c5)cc4c32)cc1,0.56 °C

# Test system: LOC_OS02G07810-cb001
# Assay: as above
# Conditions: 12.5 µM; protein concentration 2 µM
# How it was run: as §1
row,Structure (SMILES),thermal shift delta Tm
1,COc1cc2ncnc(Oc3ccc(CC(=O)Nc4cnn(C(C)C)c4)cc3)c2cc1OC,0.52 °C
2,CN1C(=O)[C@@H](NC(=O)c2n[nH]c(Cc3ccccc3)n2)COc2ccccc21,-0.03 °C
3,N[C@@H]1CCCN(c2c(/C=C3\SC(=O)NC3=O)cccc2-c2ccccc2)C1,0.55 °C
4,Cc1cc(C(C)Nc2ccccc2)c2nc(N3CCOCC3)cc(=O)n2c1 (configuration not stated),0.27 °C
5,CC#CC(=O)N1CC[C@@H](n2c(=O)n(-c3ccc(Oc4ccccc4)cc3)c3c(N)ncnc32)C1 [ONO-4059 (GS-4059) hydrochloride],0.05 °C
6,COc1cc(OC)c(C=C2C(=O)Nc3ccccc32)c(OC)c1,0.32 °C
7,O=C(Nc1cnn2ccc(N3CCC[C@@H]3c3cc(F)ccc3F)nc12)N1CC[C@H](O)C1 [Larotrectinib (LOXO-101) sulfate],0.18 °C
8,C[C@H](NC(=O)/C(C#N)=C/c1cccc(Br)n1)c1ccccc1,0.51 °C
9,Nc1nccc(Oc2ccc3c(C(=O)Nc4cccc(C(F)(F)F)c4)cccc3c2)n1,0.76 °C
10,Oc1cccc(-c2nc(N3CCOCC3)c3oc4ncccc4c3n2)c1,0.91 °C
11,O=C(c1ccc(Nc2nccc(-c3cc4ccccc4s3)n2)cc1)N1CCC(N2CCCC2)CC1 [IKK-16 (IKK Inhibitor VII)],0 °C
12,Cc1cc(C(=O)NOCCO)c(Nc2ccc(I)cc2F)n(C)c1=O,0.73 °C
13,c1nc2c(NC3CCCCC3)nc(Nc3ccc(N4CCOCC4)cc3)nc2[nH]1 [Reversine],-0.13 °C
14,CC#CC(=O)N1CCC[C@H]1c1nc(-c2ccc(C(=O)Nc3ccccn3)cc2)c2c(N)nccn12 [Acalabrutinib (ACP-196)],0.04 °C
15,CN1CCN(c2nc(C3=C(c4c[nH]c5ccccc45)C(=O)NC3=O)c3ccccc3n2)CC1 [Sotrastaurin],0.94 °C
16,Cc1ccc(-n2nc(C(C)(C)C)cc2NC(=O)NCc2cc(F)ccc2Oc2ccc3c(cnn3CCO)c2)cc1 [Pexmetinib (ARRY-614)],0.69 °C
17,Cc1cc(F)c(Nc2ncnc3cc(OCc4ccccc4)ccc23)cc1O,1.36 °C
18,C[C@@H]1COC(Nc2ccc3ncnc(Nc4ccc(OCc5nccs5)c(Cl)c4)c3c2)=N1 [Varlitinib],0.94 °C
19,CCCCNc1ncc2c(-c3ccc(CN4CCN(C)CC4)cc3)cn([C@H]3CC[C@H](O)CC3)c2n1,-0.25 °C

row,Structure (SMILES),thermal shift delta Tm
1,CCC(=O)Nc1cccc(Oc2nc(Nc3ccc(N4CCN(C)CC4)cc3OC)ncc2Cl)c1,0.45 °C
2,CC(C)(CCCCCC(O)CCCCCC(C)(C)C(=O)O)C(=O)O,0.4 °C
3,Cc1c(Cn2c(C)nc3c(C(=O)O)cc(N4CCOCC4)cc32)cccc1C(F)(F)F,0.73 °C
4,Cc1ccc(-n2nc(C(C)(C)C)cc2NC(=O)Nc2ccc(OCCN3CCOCC3)c3ccccc23)cc1 [Doramapimod (BIRB 796)],0.89 °C
5,O=S(=O)(NCCNC/C=C/c1ccc(Br)cc1)c1cccc2cnccc12,1.39 °C
6,CN1CCN(c2ccc(-c3ccncc3-c3cc(F)c(O)c(F)c3)cc2)CC1,0.06 °C
7,C=CC(=O)N[C@H]1CCOC[C@H]1Nc1ncc2cc(-c3c(Cl)c(OC)cc(OC)c3Cl)ccc2n1,-1.01 °C
8,Cc1cc(Nc2cc(N)ncn2)c(=O)n2c1C(=O)NC21CCCCC1,-1.2 °C
9,O=C1NC(=O)C(c2ccccc2[N+](=O)[O-])=C1Nc1ccc(O)c(Cl)c1,1.72 °C
10,Cc1ccccc1CN1C2=NCCN2C(=O)C2=C1CCN(Cc1ccccc1)C2 [TIC10 Analogue],0.85 °C
11,CCNC(=O)Nc1ccc(-c2nc3c(c(N4CCOC[C@@H]4C)n2)CCN(C2COC2)C3)cc1,0.04 °C
12,CC[C@@H]1C(=O)N(C)c2cnc(Nc3ccc(C(=O)NC4CCN(C)CC4)cc3OC)nc2N1C1CCCC1,0.2 °C
13,Nc1nc(N)c2nc(-c3cccc(O)c3)c(-c3cccc(O)c3)nc2n1,1.52 °C
14,CCc1cnn2c(NCc3ccc[n+]([O-])c3)cc(N3CCCC[C@H]3CCO)nc12,1.17 °C
15,COc1ccc(CC(=O)Nc2nc3c(s2)CCc2ccccc2-3)cc1OC,-0.24 °C
16,CCn1c(N)c(C(=O)NC)c(=O)c2ccc(C#CC(C)(O)COC)nc21 (configuration not stated),0.99 °C
17,Oc1c(F)cc(-c2cnccc2-c2ccc(N3CCOCC3)cc2)cc1F,0.35 °C
18,CCN(CC)CCNC(=O)c1c(C)[nH]c(/C=C2\C(=O)Nc3ccc(F)cc32)c1C [Sunitinib],0.37 °C
19,CC(C)(C#N)c1ccc(N2C(=O)OCc3cnc4ccc(-c5cnc6ccccc6c5)cc4c32)cc1,0.18 °C
